Potency data for 13 compounds are collected here from PubChem BioAssay (NCATS).

Records with an inconclusive call do not appear. Where a call stands in place of a potency, no number is given. The source made the active and inactive calls. Calls follow the shape of the dose curve; as a rule, active = well fitted inhibition curve with a large enough effect; inconclusive = small, poorly fitted or top-dose-only effect; inactive = no such curve, though single readings can be large or run the other way.
Potency is read from the fitted curve at half-maximal effect.

This test in a line: qHTS to identify inhibitors of the type 1 interferon - major histocompatibility complex class I in skeletal muscle: primary screen against the NCATS Mechanism Interrogation Plate v5.0 (MIPE) Libary (AID 1347411). Also: nearly all actives have a fitted effect of over 65% in size. Particulars: iHSKM cells + IFN-b, HiBiT-tagged MHC-I luminescence, 24 h; series mostly up to 45.8 µM. An excerpt:
Assay Submitter (PI): Travis B. Kinder Ph.D. & James Inglese Ph.D.
Assay Development and Screening Technology Laboratory (ADST)
National Center for Advancing Translational Sciences (NCATS), Rockville, MD
National Institute of Health (NIH), Bethesda, Maryland
Idiopathic inflammatory myopathies, collectively referred to as myositis, are a group of rare autoimmune diseases characterized by skeletal muscle inflammation, weakness, and usually accompanied by systemic pathologies of the skin, lungs, or vasculature. Current immunosuppressive therapies and glucocorticoids are often not curative and are accompanied by harsh side effects, especially in children with juvenile myositis. We initiated a drug repurposing and development program to identify more targeted, less toxic therapeutics to treat myositis. Although its cause is not known, muscle from a subset of patients have an abundance of the inflammatory type 1 interferon (IFN) and a down-stream product major histocompatibility complex class I (MHC class I), which are both thought to contribute to damage and weakness. We conducted quantitative high throughput screening on 6,576 compounds (4,679 unique) through a series of cell-based assays to identify those that inhibit the IFN-stimulated expression of MHC class I in muscle precursor cells (myoblasts). The compound identification and evaluation strategy utilized a primary screen with reporter-tagged MHC class I in genome-engineered myoblasts, ATP content counter screen for viability, HLA-ABC immunofluorescence secondary screen, and HLA-B RT-qPCR tertiary screen.
The primary screen utilized CRISPR/Cas9 genome-engineering of immortalized human myoblasts, C25cl48, where a pro-luminescent reporter HiBit was fused to the C-terminus of endogenous MHC class I allele HLA-B*08:01 (HLA-B HiBit myoblasts). HiBit is an 11 amino acid fragment of NanoLuc luminescent reporter (Promega Corporation), and when complexed to the larger LgBit fragment, the reconstituted enzyme produces light in the presence of furimazine substrate (Schwinn et al., 2018). Briefly, HLA-B HiBit myoblasts were plated into 1536-well plates, treated with 4.0 ng/ml human IFN-beta and 2,480 compounds from the NCATS Mechanism Interrogation Plate v5.0 (MIPE5.0) in an 11-point, 1:3 titration with a high final concentration of 46 uM. After 24 hrs of treatment, cells were assayed by Nano-Glo HiBiT Lytic Detection System (Promega) and luminescence measured by a ViewLux 1430 Ultra HTS (Perkin Elmer).
Schwinn MK, Machleidt T, Zimmerman K, Eggers CT, Dixon AS, Hurst R, Hall MP, Encell LP, Binkowski BF, Wood K V. 2018. CRISPR-Mediated Tagging of Endogenous Proteins with a Luminescent Peptide. ACS Chem Biol 13:467-474. doi:10.1021/acschembio.7b00549
PROTOCOL TABLE (as described by Inglese et al., 2007)
SEQUENCE No. (e.g., 1, 2, 3, etc.); […] (e.g., Cells, Incubation, Reagent, etc.); VALUE; DESCRIPTION
1a; Cells; 5 uL; Use a Multidrop Combi (Thermo Scientific) to seed 300 cells/well into 24 Greiner 1536 well white/solid bottom, high base, TC plates in 5 ul/well of iHSKM growth medium (GM) without dexamethasone into columns 1+2. Add metal lids with gas-exchange holes
1b; Cells; 5 uL; Use a Multidrop Combi (Thermo Scientific) to seed 300 cells/well into 24 Greiner 1536 well white/solid bottom, high base, TC plates in 5 ul/well of iHSKM GM without dexamethasone + 4 ng/ml IFN-b into columns 3 - 48. Add metal lids with gas-exchange holes
2; Incubate; 1 hr; Incubate at 37 C, 5% CO2, 95% RH
3; Compounds; 23 nl; Use Pin Tool (Wako) to transfer DMSO control, ruxolitinib IFN-b inhibitor control [High Concentration = 80 uM final, 16-pt, 1:2 in duplicate], and library compounds in DMSO
4; Incubate; 24 hrs; Incubate at 37 C, 5% CO2, 95% RH
5; Dispense; 2.5 ul; Use BioRAPTR FRD (Beckman Coulter) to add HiBit lytic reagent
6; Incubate; 10 min; Incubate in the dark at ambient temperature for lysis
7; Detector; 5 sec; Measure luminescence with ViewLux 1430 Ultra HTS (Perkin Elmer). […]
On the technique in general: In qHTS, concentration-response curves come from the screen itself.
As for `CCCCCN=C(N)N/N=C/c1c[nH]c2ccc(OC)cc12`, the Potency was 6.58 µM (active).
Under `C#C[C@]1(O)CC[C@H]2[C@@H]3CCc4cc(OC)ccc4[C@H]3CC[C@@]21C` stands “inactive”; under `O=c1[nH]c(=O)n([C@H]2C[C@H](O)[C@@H](CO)O2)cc1F`, “inactive”.
Under `CCOC(=O)[C@H](CCc1ccccc1)N[C@@H](C)C(=O)N1[C@H](C(=O)O)C[C@@H]2CCC[C@@H]21` stands “inactive”.
Under `CC(=O)O[C@H]1C[C@@H]2CC[C@@H]3[C@H](CC[C@@]4(C)[C@H]3C[C@H]([N+]3(C)CCCCC3)[C@@H]4OC(C)=O)[C@@]2(C)C[C@@H]1N1CCCCC1` stands “inactive”; under `Nc1nc(Cl)nc2c1ncn2[C@@H]1O[C@H](CO)[C@@H](O)[C@@H]1F`, “inactive”; under `COc1cc([C@H]2Oc3cc([C@H]4Oc5cc(O)cc(O)c5C(=O)[C@@H]4O)ccc3O[C@@H]2CO)ccc1O`, “inactive”.
In the case of `C#C[C@]1(O)CC[C@H]2[C@@H]3CCC4=CC(=O)CC[C@@H]4[C@H]3CC[C@@]21CC`, the Potency entry was “inactive”.
For the compound `C#C[C@]1(O)CC[C@H]2[C@@H]3[C@H](C)CC4=C(CCC(=O)C4)[C@H]3CC[C@@]21C`, the Potency result was “inactive”.
Under `Cc1ccc(-c2ncc(Cl)cc2-c2ccc(S(C)(=O)=O)cc2)cn1` stands “inactive”; under `CC(=O)O[C@]1(C(C)=O)CC[C@H]2[C@@H]3C=C(C)C4=CC(=O)CC[C@]4(C)[C@H]3CC[C@@]21C`, “inactive”; under `Clc1cccc(C(c2ccc3nc[nH]c3c2)n2ccnc2)c1` (stereo not drawn), “inactive”.
In the case of `O=C1[C@H](CC[C@H](O)c2ccc(F)cc2)[C@@H](c2ccc(O)cc2)N1c1ccc(F)cc1`, the Potency entry was “inactive”.
